# Assay results: PubChem BioAssay (NCATS)
# Where “and” joins values, the source holds several entries; their conditions need not be identical. Equal entries are not always repeated. Results filed as inconclusive are left out. A call without a number means that no potency is given here. Where a structure was tested more than once in an assay, its records may differ in their call. Calls of active or inactive are those of the source. The call rests on the fitted dose curve; in most records, active means well fitted curve in the direction sought with a large enough effect; inconclusive means small, poorly fitted or top-dose-only effect, or another doubt; inactive means no such curve, though single readings can be large; an effect the other way counts as inactive or inconclusive. Where a SMILES comes first, the peptide text is derived from it. The star is where a group is joined. βNA = c1ccc2cc(N*)ccc2c1; Cbz = O=C(OCc1ccccc1)*
# Assay: P-glycoprotein substrates identified in KB-3-1 adenocarcinoma cell line, qHTS therapeutic library screen (AID 1346986); further: nearly all actives have a fitted effect of over 60% in size
# Settings: KB-3-1 parental cells viability, CellTiter-Glo, 72 h; series mostly up to 44.5 µM
# Summary of the method: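 72 h cell-killing screen, 500 cells/well, CellTiter-Glo luminescence. Paired lines KB-3-1/KB-8-5-11; P-gp dependence checked by tariquidar co-treatment and HEK-293 MDR-19 versus empty-vector cells.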
row,Compound,Potency
1,C=C1C(=O)OC2CC(COC(=O)C(C)C)=C(C(C)CCCOC(C)=O)[C@@H](OC(C)=O)C12 (some centres undefined),inactive
2,COc1cc(/C=C/C(=O)OC[C@H]2O[C@@H](OC3CC(C)=C(C(=O)O)C(C)(C)C3)[C@H](O)[C@@H](O)[C@@H]2O)cc(OC)c1O (some centres undefined),inactive
3,CC1CC2(O)OC(=O)C3=C2C(CCC3)[C@@]12C[C@@H](c1ccoc1)OC2=O (some centres undefined),inactive
4,C[C@@H]1O[C@@H](O[C@@H]2\C=C/C=C\C=C/C=C\C[C@H](C)OC(=O)/C=C\[C@H]3O[C@@H]3C[C@H](O)C[C@]3(O)C[C@@H](O)[C@@H](C(=O)O)[C@H](C2)O3)[C@H](O)[C@H](N)[C@@H]1O,inactive
5,O=C(O)c1ccc(NC(=O)[C@H](CC2CCCC2)n2cnc(C(F)(F)F)c2)nc1,inactive

# Assay: P-glycoprotein substrates identified in KB-8-5-11 adenocarcinoma cell line, qHTS therapeutic library screen (AID 1346987); further: nearly all actives have a fitted effect of over 65% in size; further: potency means the concentration at half of the fitted maximal effect
# Settings: KB-8-5-11 (P-gp overexpressing) viability, CellTiter-Glo, 72 h; series mostly up to 44.5 µM
# Summary of the method: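 Compounds are pinned in dose-response onto KB-8-5-11 cells (500 cells/well, colchicine-free medium) and left 72 h at 37 degree C. CellTiter-Glo luminescence then yields AC50 values.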
Compound,Potency,"activity change, negative = cytotoxicity",outcome
Cc1c(F)cc(C(=O)NC2CC2)cc1-c1ccc(C(=O)NCC(C)(C)C)cn1,inactive and 1.03 µM (active),,
COc1cc(CCCO)ccc1O[C@@H]1O[C@H](CO)[C@@H](O)[C@H](O)[C@H]1O,inactive,,
CC1(C)O[C@H]2CC(=O)OC[C@@]23C1=C(O)C(=O)[C@]1(C)C3CC[C@@]2(C)[C@H](c3ccoc3)OC(=O)[C@H]3O[C@]321 (some centres undefined),inactive,,
CC/C=C/C(O)C(O)C1=C(C)C(=O)C2(O1)C(=O)NC(OC)(C(=O)c1ccccc1)C2O (centres undefined),inactive,,
COc1cc(/C=C/C(=O)O[C@H]2C[C@@H]3C(C(=O)O)=CO[C@@H](O[C@@H]4O[C@H](CO)[C@@H](O)[C@H](O)[C@H]4O)[C@@H]3[C@H]2C)ccc1O,inactive,,
CC(=O)O[C@@H]1[C@H](O[C@@H]2O[C@H](CO)[C@@H](O)[C@H](O)[C@H]2O)[C@@H](O[C@@H]2O[C@@H](C)[C@H](O)[C@@H](O[C@@H]3O[C@H](CO)[C@@H](O)[C@H](O)[C@H]3O)[C@H]2O)[C@H](OC(=O)[C@]23CCC(C)(C)C[C@H]2C2=CCC4[C@@]5(C)C[C@H](O)[C@H](O[C@@H]6O[C@H](C(=O)O)[C@@H](O)[C@H](O)[C@H]6O)[C@@](C)(C(=O)O)C5CC[C@@]4(C)[C@]2(C)CC3)O[C@@H]1C (some centres undefined),,8.71% [at 9.29 µM] (inactive),
CC(C)CC(NC(=O)OCc1ccccc1)C(=O)NC(CC(C)C)C(=O)NC(CCC(=O)O)C(=O)Nc1ccc2ccccc2c1 (stereo not drawn) (Cbz-Leu-Leu-Glu-βNA; configuration not given here),inactive,,
CC(=O)/C=C/C1C(C)CC(O[C@@H]2O[C@H](CO)[C@@H](O)[C@H](O)[C@H]2O)CC1(C)C (some centres undefined),inactive,,
Cc1c(-c2ccc3c(c2)OCO3)oc2ccc(C(O)C(C)O)cc12 (centres undefined),inactive,,
COC(=O)C1=CO[C@@H](O[C@@H]2O[C@H](CO)[C@@H](O)[C@H](O)[C@H]2O)/C(=C\CO)[C@@H]1CC(=O)OCCc1ccc(O)cc1,inactive,,
C/C=C(\C)C(=O)O[C@H]1C=CC(=O)O[C@H]1/C=C/[C@H](O)[C@@H](C)O,inactive,,
COC(=O)C(CC1(O)c2ccccc2N2C(=O)C(CC(C)C)NC21)n1cnc2ccccc2c1=O (centres undefined),inactive,,
COc1ccc(OC)c(C2C(C#N)=C(N)Oc3n[nH]c(-c4ccc5ccccc5c4)c32)c1 (centres undefined),inactive,,
C/C=C/C=C/C=C/C(=O)O[C@@H]1C=C(CO)[C@](O)(CO)[C@@]2(C)CCCC(C)(C)[C@H]12,inactive,,
CC1(C)CC[C@]2(C(=O)O[C@@H]3O[C@H](CO)[C@@H](O)[C@H](O)[C@H]3O)CC[C@]3(C)C(=CCC4[C@@]5(C)CC[C@H](O[C@@H]6O[C@H](C(=O)O)[C@@H](O)[C@H](O)[C@H]6OC6OC(CO)C(O)C(O)C6O)C(C)(C)C5CC[C@]43C)[C@@H]2C1 (some centres undefined),,,inactive [at 9.29 µM]
CC(C)=CCC[C@@](C)(O)[C@H]1CC[C@]2(C)[C@@H]1[C@H](O)CC1[C@@]3(C)CC[C@H](O[C@@H]4O[C@H](CO)[C@@H](O)[C@H](O)[C@H]4O[C@@H]4O[C@H](CO)[C@@H](O)[C@H](O)[C@H]4O)C(C)(C)[C@@H]3CC[C@]12C (some centres undefined),inactive,,
COc1cc(C)c(C(=O)O[C@@H]2[C@H](O)[C@@H](CO)O[C@H]2n2ccc(=O)[nH]c2=O)c(OC)c1,inactive,,
NC[C@H]1CCC[C@@H](CNC(=O)[C@@H](Cc2c[nH]c3ccccc23)NC(=O)N2CCC3(C=Cc4ccccc43)CC2)C1,inactive,,
C[C@H]1CC[C@@]2(OC1)O[C@H]1CC3C4CC[C@H]5C[C@@H](O)CC[C@]5(C)C4CC(=O)[C@]3(C)[C@H]1[C@@H]2C (some centres undefined),inactive,,
CC(C)=CC1C[C@](C)(O)[C@@H]2[C@H]3CCC4[C@@]5(C)CC[C@H](O[C@@H]6OC[C@H](O)[C@H](O[C@@H]7O[C@H](CO[C@@H]8O[C@H](CO)[C@@H](O)[C@H](O)[C@H]8O)[C@@H](O)[C@H](O)[C@H]7O)[C@H]6O[C@@H]6O[C@@H](C)[C@H](O)[C@@H](O)[C@H]6O)C(C)(C)[C@@H]5CC[C@@]4(C)[C@@]34CO[C@@]2(C4)O1 (some centres undefined),,9.35% [at 9.29 µM] (inactive),

Compound,Potency,"activity change, negative = cytotoxicity",outcome
C[C@]12CC/C(=N\OCC(=O)O)C=C1CC[C@@H]1[C@@H]2[C@@H](O)C[C@@]2(C)[C@H]1CC[C@]2(O)C(=O)CO,inactive,,
CC1(C)COC(=O)[C@@H]1O[C@@H]1O[C@H](CO)[C@@H](O)[C@H](O)[C@H]1O,inactive,,
COC(=O)C(CC1CCCC1)c1ccc(S(C)(=O)=O)cc1 (centres undefined),inactive,,
CC1(C)OC(=O)C=C[C@@]2(C)C1CC(=O)[C@]1(C)C2CC[C@@]2(C)[C@H](c3ccoc3)OC(=O)[C@H]3O[C@]321 (some centres undefined),inactive,,
CC1(C)[C@H]2C[C@H](C/C=C\CCCC(=O)O)[C@@H](NC(=O)c3csc4ccc(O)cc34)[C@@H]1C2,inactive,,
COc1c2c(c(C)c3c1C(=O)OC3)OC1(C)CC(O)C34OC(OC)(CCC3(C)C1C2)OC4(C)CO (centres undefined),inactive,,
O=C(O)/C=C/c1ccc2occc2c1O[C@@H]1O[C@H](CO)[C@@H](O)[C@H](O)[C@H]1O,inactive,,
COc1cc(C(=O)OC[C@H]2O[C@@H](OC(C)(C)C(=O)O)[C@H](O)[C@@H](O)[C@@H]2O)cc(OC)c1O,inactive,,
C=CC(C)(O)C1CC2C3(C)CCCC(C)(C)C3C(O)C(O)C2(C)O1 (centres undefined),inactive,,
CC(=O)NC(Cc1c[nH]c2ccccc(=O)c12)C(=O)O (centres undefined),inactive,,
COc1ccc(CCC(=O)c2c(O)cc(O[C@@H]3O[C@H](CO)[C@@H](O)[C@H](O)[C@H]3O[C@@H]3O[C@@H](C)[C@H](O)[C@@H](O)[C@H]3O)cc2O)cc1O,inactive,,
FC(F)(F)Oc1ccc(-c2ccc3nnc(C(F)(F)F)n3c2)cc1,inactive,,
COc1cc2c(cc1O)CC(O)(CO)C(CO)C2c1ccc(OC2OC(CO)C(O)C(O)C2O)c(OC)c1 (centres undefined),inactive,,
COc1cc(O)cc(O[C@@H]2O[C@H](CO)[C@@H](O[C@@H]3OC[C@](O)(CO)[C@H]3O)[C@H](O)[C@H]2O)c1OC,inactive,,
C=C1C(=O)OC2CC(COC(=O)C(C)C)=C(C(C)CCCOC(C)=O)[C@@H](OC(C)=O)C12 (some centres undefined),inactive,,
COc1cc(/C=C/C(=O)OC[C@H]2O[C@@H](OC3CC(C)=C(C(=O)O)C(C)(C)C3)[C@H](O)[C@@H](O)[C@@H]2O)cc(OC)c1O (some centres undefined),inactive,,
CC1CC2(O)OC(=O)C3=C2C(CCC3)[C@@]12C[C@@H](c1ccoc1)OC2=O (some centres undefined),inactive,,
C[C@@H]1O[C@@H](O[C@@H]2\C=C/C=C\C=C/C=C\C[C@H](C)OC(=O)/C=C\[C@H]3O[C@@H]3C[C@H](O)C[C@]3(O)C[C@@H](O)[C@@H](C(=O)O)[C@H](C2)O3)[C@H](O)[C@H](N)[C@@H]1O,inactive,,
O=C(O)c1ccc(NC(=O)[C@H](CC2CCCC2)n2cnc(C(F)(F)F)c2)nc1,inactive,,
